MCF10A rerep – A quantitative high throughput screen for small molecules that induce DNA re-replication in MCF 10a normal breast cells; MCF 10A DNA re-replication, Hoechst nuclear intensity, 48 h; Potency, µM (series often up to 46.1 µM), for the others: top-dose activity, positive = re-replication, most hits filed as activators; 350,000 compounds, 2.9% hits; AID 624296, 2012; further: potency means the concentration at half of the fitted maximal effect; % of control where 0% means no effect; nearly all actives have a fitted effect of over 50% in size
IL-1B inflam inh – qHTS for Inhibitors of Inflammasome Signaling: IL-1-beta AlphaLISA Primary Screen. THP-1 LPS/ATP IL-1B secretion, AlphaLISA, 16 h; stronger effect = lower value. activity change, % at 57.5 µM. 360,000 compounds, 4.7% hits. AID 743279, 2014; in the data active means activity change below about -50%; inconclusive means mostly about -30% to -49%; further: on the % scale 0 is the no-effect control and ±100 the full control effect
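Secreted IL-1B measured by AlphaLISA bead assay after 16 h compound exposure of THP-1 cells; compounds (final up to 57.5 uM) added 1 h before LPS (250 ng/mL) and ATP (1.25 mM) stimulation; lower signal means less secretion.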
SW480 rereplic – A quantitative high throughput screen for small molecules that induce DNA re-replication in SW480 colon adenocarcinoma cells. AID 624297, 2012. 340,000 compounds, 1.8% hits. Potency, µM (highest dose often 46.1 µM), without a hit: at the top dose re-replication activation, usual class: activators. SW480 DNA re-replication, Hoechst DNA content imaging, 48 h; further: potency means the concentration at half of the fitted maximal effect; % of control where 0% means no effect; nearly all actives have a fitted effect of over 55% in size
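Compounds, transferred as 23 nL by pin tool, were incubated with cells for 48 hr; DNA content per nucleus was then quantified by Hoechst staining and fluorescence plate imaging.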
ATXN viability – Viability Counterscreen for Primary qHTS for Inhibitors of ATXN expression; S2 cells (HEK-293 line with an ATXN2-luciferase reporter) viability, CellTiter-Fluor protease fluorescence, 24 h; Potency, µM (doses to about 56.7 µM), hits mostly cytotoxic; 400,000 compounds, 0.49% hits; AID 651635, 2014; further: potency means the concentration at half of the fitted maximal effect; nearly all actives have a fitted effect of over 40% in size
PINK1 modulator – A Quantitative High throughput Screen to Identify Chemical Modulators of PINK1 Expression | AID 624263, 2012 | 410,000 compounds, 0.2% hits | PINK1 immunofluorescence, high-content cytometry, 24 h | Potency, µM (doses to about 76.6 µM), inactives show top-dose activation (PINK1 increase), most hits filed as activators; active means well fitted activation curve with a large enough effect; inconclusive means small, poorly fitted or top-dose-only effect; cell line not stated here; further: potency means the concentration at half of the fitted maximal effect; % of control where 0% means no effect; nearly all actives have a fitted effect of over 65% in size
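Decision-based qHTS: stable cells, 24 h exposure to five compound concentrations, CCCP as control. Fixed cells stained for PINK1 plus nuclear, mitochondrial and cell markers, cytometer read.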
ATXN2 expr inh – Primary qHTS for Inhibitors of ATXN expression; HEK-293 ATXN2-luciferase reporter, luminescence, 24 h; AID 1745845, 2022; Potency, µM (series often up to 57 µM), for inactives: top-dose activity change, negative = inhibition, usual class: inhibitors; 360,000 compounds, 0.72% hits; further: potency means the concentration at half of the fitted maximal effect; on the % scale 0 is the no-effect control and ±100 the full control effect; nearly all actives have a fitted effect of over 55% in size
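qHTS (up to 57 uM final) was run with 24 h compound exposure of reporter cells at 37 °C. Each well was multiplexed: SteadyGlo luminescence measured ATXN2-luciferase expression after a fluorogenic Gly-Phe-AFC viability readout (25 uM final).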
* = called active by the depositor; i = inactive; ? = inconclusive; nt = no result given; [ ] = dose if it differs, or a comment. The list is not random: actives were taken first. Their share in the collection is about 7.1%. Unless noted, the call rests on the fitted dose curve; in most records, active means well fitted curve in the direction sought with a large enough effect; inconclusive means small, poorly fitted or top-dose-only effect, or another doubt; inactive means no such curve, though single readings can be large; an effect the other way counts as inactive or inconclusive.

SMILES	MCF10A rerep	IL-1B inflam inh	SW480 rereplic	ATXN viability	PINK1 modulator	ATXN2 expr inh
Cc1c(C(=O)NCC2COCCO2)cnn1-c1ncc2c(n1)-c1ccccc1CC2 (configuration not stated)	nt	nt	nt	i	-0.6%	nt
CCCN1C(=O)C(Cc2nc3ccccc3c(=O)n2CC)c2cc(Br)ccc21 (configuration not stated)	nt	nt	nt	nt	2.3%	nt
CCOc1ccccc1/C=C/c1onc(C)c1S(=O)(=O)N1CCC(C(=O)N2CCCCCC2)CC1	18.4µM*	-9.9	-8.2%	i	-1.7%	-16.5%
c1cncc(Nc2nc(-c3cccnc3)cs2)c1	-3.6%	-7.1	-8.2%	i	0.7%[38.3 µM]	21.2%
O=c1cc(C(F)(F)F)[nH]c2ccc(OC(F)(F)F)cc12	?	nt	-2.3%	i	35.5µM*	?
Cc1cc2n(n1)CCC(=O)N2Cc1ccc(C(=O)Nc2cc(Cl)ccc2C)cc1	nt	nt	nt	i	4.6%	0.0%
C=C(C)COc1ccc2c(c1)CCC1C2CCC2(C)C(=O)C(=NO)CC12 (configuration not stated)	?	-99.3*	?	?	-6.9%	?
O=C(C[n+]1cc(-c2ccc(Cl)c(Cl)c2)n2c1CCC2)N1c2ccccc2Sc2ccccc21	5.8%	-25.3	nt	i	9.7%	-18.0%
Cn1c(-c2ccccc2)cnc1SCC(=O)N1CCCc2ccccc21	19.6%	?	-3.4%	i	-0.5%	8.0%
O=S(=O)(c1ccccc1)N(CC1CO1)c1cccc2ccccc12 (configuration not stated)	?	-68.6*	20.6µM*	i	-1.3%	-18.3%
O=C(CNc1ccc(C(F)(F)F)cc1)Nc1cccc(S(=O)(=O)N2CCCC2)c1	-2.9%	26.1	0.2%	i	4.0%	-36.2%
O=C(NCC(c1cccnc1)N1CCc2ccccc2C1)C(=O)Nc1cccc(Cl)c1 (configuration not stated)	nt	nt	nt	nt	1.3%	nt
O=C(O)c1cccc2c1C(=O)c1ccccc1C2=O	-0.3%	-6.9	-3.4%	i	-1.5%	-6.3%[11.3 µM]
COC(=O)c1ccc(/C=C2\Oc3ccccc3NC2=O)cc1	6.51µM*	-52.7*	?	i	2.8%	-12.0%
CCOC(=O)c1ccc(NC(=S)N(CCCN(CC)CC)Cc2ccco2)cc1	?	-55.4*	-2.0%	i	-0.3%	-6.7%
c1ccc(-c2nc(N3CCCCCC3)c3ccccc3n2)nc1	?	-84.3*	15.2%	11.2µM*	?	?
Cc1nc2c(c3c1[nH]c1ccccc13)C(O)CC(C)(C)C2 (configuration not stated)	18.4µM*	-10.7	?	i	2.6%	-25.4%
CN1CCN(CCCNC(=O)c2ccc(/C=C3\Sc4ccccc4N(Cc4ccccc4F)C3=O)cc2)CC1	16.4µM*	-13.2	20.6µM*	i	0.0%	-15.5%
COc1ccccc1/C=C/C(=O)OCC(=O)Nc1ccc(Cl)cn1	26.2%	0.4	?	i	1.0%	25.1µM*
CCN1C[C@@H]2[C@@H]3C(=O)N(C)C(=O)[C@@H]3[C@](C)(C1=O)N2C(=O)c1ccc(C(F)(F)F)cc1	25.8%	-1.5	-31.3%	i	1.1%	1.7%
O=[N+]([O-])c1ccc(-c2nc(-c3cccs3)c(-c3cccs3)[nH]2)cc1	?	-80.7*	?	?	5.7%	?
Cc1cc(N2C(=O)C(O)=C(C(=O)c3cc4ccccc4o3)C2c2ccc(OC(C)C)cc2)no1 (configuration not stated)	?	-7.9	-7.9%	i	28.2µM*	nt
O=C1CC(N2CCN(c3ccc(O)cc3)CC2)C(=O)N1c1ccc2c(c1)OCO2 (configuration not stated)	-1.9%	10.7	-1.8%	i	2.6%	1.7%
Cc1ccc(N/N=C(\C#N)C(=N)N2CCCCCC2)cc1	0.7%	-9.6	-1.0%	i	0.6%	-15.7%
O=C(N/N=C/C=C/c1ccccc1[N+](=O)[O-])c1cccs1	?	3.6	-8.3%	i	2.2%	9.5%
SMILES	MCF10A rerep	IL-1B inflam inh	SW480 rereplic	ATXN viability	PINK1 modulator	ATXN2 expr inh
CC1Cc2cc(/C=C3/SC(N4CCC(C(N)=O)CC4)=NC3=O)ccc2O1 (configuration not stated)	-13.0%	nt	13µM*	i	2.1%	-2.5%
Cc1ccc(S(=O)(=O)CCSc2n[nH]c(=O)n2-c2ccccc2)cc1	5.5%	?	12.2%	?	-1.4%	-28.0%
N#Cc1ccccc1Cn1c(=O)n(CCCC(=O)NCc2ccccc2Cl)c(=O)c2ccccc21	nt	nt	nt	nt	-0.1%	nt
CCC(C)(C)n1nnnc1C(c1cc2ccc(OC)cc2[nH]c1=O)N1CCc2ccccc2C1 (configuration not stated)	15.5%	-65.4*	?	i	?	10.0%
O=C(Nc1ccc([N+](=O)[O-])cc1)N1CCc2ccccc2C1	?	-89.9*	-2.8%	i	-0.5%	22.7%
NC(=O)C1(N2CCCCC2)CCN(Cc2ccccc2Cl)CC1	16.4µM*	-9.2	11.6µM*	i	nt	1.5%
Cc1ccc2c(c1)c(=O)c1ccccc1n2CCCC(=O)Nc1cc(Cl)ccc1C	nt	nt	nt	i	9.7%	-3.7%
CCCN(CCC)CCCNC(=O)C1CCN(S(=O)(=O)CC)CC1	nt	nt	nt	nt	4.3%	nt
CCCCCn1c(=O)c(-c2nc3ccccc3[nH]2)c(O)c2ccccc21	?	111.9	18.4µM*	i	14.9%	-0.9%
CCCCC(CC)CNC(=O)CN1C(=O)CSc2ccc(S(=O)(=O)N3CCOCC3)cc21 (configuration not stated)	nt	nt	nt	nt	-0.4%	nt
CC1(C)Cc2c(sc3nc(SCC(=O)NCc4ccco4)n(-c4ccccc4)c(=O)c23)CS1	7.08µM*	9.3	-1.1%[9.22 µM]	i	2.4%	-1.9%
COC(=O)c1ccc(Cl)cc1NC(=O)N1CCCn2nc(C)cc21	nt	nt	nt	i	1.1%	0.1%
Cc1nc2c(-c3ccc(F)cc3)cnn2c(N)c1-c1ccccc1	?	-73.4*	?	?	-0.8%	?
CN(C)CCCN(C(=O)c1ccco1)c1nc2ccc(Cl)cc2s1	13.5%	-15.6	?	nt	4.9%	?
CCOc1ccc2nc(NCCCNC(=O)c3cc(OC)c(OC)c(OC)c3)c(C#N)cc2c1	?	-6.2	10.3µM*	nt	23.4%	5.0%
COc1ccc(CCn2c(=N)c(C(=O)NC3CCCC3)cc3c(=O)n4cccc(C)c4nc32)cc1	248.3%	5.4	?	i	1.6%	nt
COC(=O)c1ccc(C2c3c(-c4ccccc4O)n[nH]c3C(=O)N2Cc2ccncc2)cc1 (configuration not stated)	nt	nt	nt	?	3.5%	0.1%
COc1ccccc1-c1ccc(C(=O)N2CCC(N3CCc4ccccc4C3)CC2)c(N(C)CC2COCCO2)n1 (configuration not stated)	nt	nt	nt	i	-0.4%	nt
Cc1ccc(C(c2sc3nc(-c4ccco4)nn3c2O)N2CCC3(CC2)OCCO3)cc1 (configuration not stated)	nt	nt	nt	i	1.4%	4.0%
Cc1c(C)c2cc(Cl)c(OCC(=O)NCCCn3ccnc3)cc2oc1=O	-30.4%	?	-4.1%	i	0.1%	-0.8%

Bioassay records as filed in PubChem.
